About 83,000 compounds went through this panel and 20% of them were active in at least one assay; those are over-represented in the sample as a whole.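 Assay: single dose, 48 h. Readout: percent growth (0 = no net growth; negative = cell death). Active: <10.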 A number with no mark means an inactive call. Activity calls are given as the source filed them.

What all share (assay): NCI-60 one-dose screen, 48 h (100 = growth as untreated, 0 = no growth, -100 = all killed)
Holding throughout (details): 10 µM

The subject of test [1] is T-47D breast.
Test [2] relates to BT-549 breast.
For test [3], the system named is MDA-MB-435 melanoma.
In test [4] the test system is SW-620 colon.
For test [5], the system named is MCF7 breast.
For test [6], the system named is HCT-116 colon.
Test [7] relates to HCC-2998 colon.
Test [8] deals with KM12 colon.
Test [9] has as its system MDA-MB-468 breast.

With `Cc1ccc(CSc2nc(Cl)c(C#N)c(-c3ccc(F)cc3)n2)cc1`, the growth in test [1] is 31.3%; in test [2] it was 56.4%; in test [3], 99.7%; in test [4], 62.8%; in test [5] it was 72.9%; in test [6], 59.3%. In addition, the growth in [7] is 87.8%; in test [8] it was 72.2%.
`Cc1cc(C)nc(/N=C(\N)Nc2ccc(S(=O)(=O)Nc3nc(C)cc(C)n3)cc2)n1`: the growth is 100% in test [1]; 117% in [2]; 109% in test [3]; 109% in [4]; 95.1% in test [5]; 110% in [6]. Also, the values for the growth in [7] and in test [8] were 113% and 111%, respectively.
Turning to `O=C(Nc1nc2ccc([N+](=O)[O-])cc2s1)Nc1cc(Cl)ccc1I`, the growth in test [1] is -25.9% (active); in test [2], -87.2% (active); in test [3], -52.1% (active); in test [4], -50.3% (active); in [5], -28.9% (active); in [6], -78.8% (active). The growth in [7] is -41.6% (active); in test [8] it was -48.7% (active).
On to `COc1ccc(N(C)c2cc(C#N)nc3ccccc23)cc1/C=C/C(=O)NO`, for which the growth was -10.8% (active) in test [1]; -49.4% (active) in test [2]; -70.5% (active) in test [3]; -37.5% (active) in [4]; -20.8% (active) in test [5]; -9.52% (active) in [6]. Also, the growth in test [7] was -94.8% (active); in test [8] it was -37.1% (active); in test [9], -86.1% (active).
Take `COC[C@@H](CC(C)C)N=C1NC(=O)/C(=C/c2ccc3ncoc3c2)N1`: the growth in test [1] is -4.84% (active); in test [2], 2.39% (active); in test [3] it was 17.3%; in test [4], 0.318% (active); in test [5] it was 1.91% (active); in [6], 22.8%. The growth in [7] was 36.7%; in test [8], 16.4%; in test [9] it was -31.1% (active).
Consider `NS(=O)(=O)c1ccc(NC(=O)CSc2ccc(-c3ccc(Cl)cc3)nn2)c(Br)c1`, for which the growth was 41.6% in [1]; 26.8% in test [2]; 84.8% in test [3]; 82.8% in [4]; 26.8% in test [5]; 26.6% in test [6]. For the same molecule, the values for the growth in test [7] and in test [8] were 58.2% and 64.6%, respectively.
For `Cn1cc(-c2cc(N)n3nc(-c4c[nH]c5ccc(Br)cc45)cc3n2)c2cc(Br)cnc21`, the growth in test [1] was -74.7% (active); in test [2] it was -75.4% (active); in test [3] it was -46.3% (active); in test [4], -71.2% (active); in [5], -79.5% (active); in test [6], -69.6% (active). In addition, the growth in test [7] is -98.1% (active); in [8], -73.1% (active); in test [9] it was -98.3% (active).
`O=C(Nc1ccc(F)c(Cl)c1)c1cc(-c2ccc(F)cc2F)ccc1O`: the growth was -6.69% (active) in [1]; -37.6% (active) in test [2]; 0.745% (active) in test [3]; 6.07% (active) in [4]; -16.1% (active) in test [5]; 9.19% (active) in [6]. Also, the figures for the growth in [7] and in test [8] were 4.97% (active) and -16% (active), respectively.
Take `COc1ccsc1/C=N/NC(=O)c1[nH]c2ccc(Br)cc2c1-c1ccccc1`: the growth in test [1] was -2.72% (active); in test [2], 13.8%; in test [3] it was 2.33% (active); in test [4], 18.4%; in test [5] it was 1.13% (active); in test [6] it was 0.361% (active). For the same molecule, the growth is -5.18% (active) in test [7], -0.302% (active) in test [8] and -6.2% (active) in test [9].
Take `C=C1CC[C@H](C(=C)C)[C@H]2C=C(C)C(=O)C3=C(C(=O)[C@@](C)(O)C3)[C@H]12`: the growth was -59.3% (active) in [1]; -43.7% (active) in test [2]; -58% (active) in [3]; -53.3% (active) in test [4]; -70.5% (active) in test [5]; 12.2% in test [6]. Moreover, the growth is -84.4% (active) in test [7] and -73.9% (active) in test [8].
Turning to `NS(=O)(=O)c1ccc(N=Nc2c(O)n(CC(=O)Nc3ccccc3Br)c3ccccc23)cc1`, the growth in test [1] was 38.1%; in test [2] it was 0.165% (active); in [3], 50.6%; in [4] it was 44.4%; in test [5], 10.7%; in test [6], 21.4%. The growth in test [7] was 39.5%; in test [8] it was 36.7%.
On to `N#Cc1c(NC(=O)c2ccc(C(O)(C(F)(F)F)C(F)(F)F)cc2)sc2c1CCC(=O)C2`, for which the growth in test [1] was -60.5% (active); in test [2], -64.4% (active); in [3], -45.2% (active); in [4] it was -52.8% (active); in test [5] it was -62.1% (active); in test [6] it was -77.7% (active). The values for the growth in test [7] and in test [8] were -95.6% (active) and -53.8% (active), respectively.
Turning to `Cc1ccc(-c2cc(-c3cc4ccccc4nc3Cl)[nH]c(=S)n2)cc1`, the growth was 57.3% in test [1]; 7.67% (active) in [2]; -1.81% (active) in test [3]; 78.4% in test [4]; 47.5% in test [5]; 64.5% in test [6]. Further, the values for the growth in test [7], in test [8] and in [9] were 77.3%, 61.6% and 11.7%, respectively.
Take `COc1ccc2[nH]cc(/C=N/Nc3ccc(Br)cn3)c2c1`: the growth in [1] was 22.3%; in test [2] it was -2.65% (active); in test [3] it was 13.8%; in test [4], 19.2%; in [5], 3.69% (active); in test [6], 8.63% (active). Further, the figures for the growth in test [7], in test [8] and in test [9] were 10.2%, -0.565% (active) and -40.9% (active), respectively.
`O=C1NC(=NC2CCCCCC2)N/C1=C\c1ccc2ncoc2c1`: the growth was 18.9% in test [1]; 9.37% (active) in [2]; 37.8% in [3]; 11.3% in test [4]; 13% in test [5]; 23.5% in test [6]. Also, the results for the growth in [7] and in test [8] were 68.8% and 30%, respectively.
Regarding `CC(=C(c1ccc(OCCCN(C)C)cc1)c1ccc(OCCCN(C)C)cc1)c1ccccc1`, the growth in test [1] was -84.9% (active); in test [2] it was -69% (active); in test [3] it was -98.1% (active); in [4], -44.9% (active); in [5], -82.2% (active); in [6], -10.4% (active). In addition, the growth in test [7] is -94.8% (active); in test [8], -93% (active).
For the molecule `CN1CCN(c2ccc(Nc3nc(NCCCNC(=O)c4ccccc4)c4sccc4n3)cc2)CC1`, the growth in [1] is 54.3%; in test [2] it was 138%; in test [3], 64.4%; in test [4] it was 60.6%; in test [5], 38.4%; in test [6] it was 30.9%. Further, the growth in test [7] was 83.2%; in [8], 54.4%.
As for `COc1ccc2nc(Nc3cccc(NC(=O)c4ccc(CN5CCN(C)CC5)c(C(F)(F)F)c4)c3)ccc2c1`, the growth is -25.9% (active) in test [1]; -45.8% (active) in [2]; -96% (active) in test [3]; -89.7% (active) in test [4]; -97.1% (active) in test [5]; -15.3% (active) in test [6]. Further, the figures for the growth in test [7] and in test [8] were -99.4% (active) and -68.1% (active), respectively.
Regarding `CCOc1ccc(/C=N/NC(=O)Cn2nc(Cc3ccc([N+](=O)[O-])cc3)c3onc(C)c3c2=O)cc1`, the growth in test [1] is 8.58% (active); in [2], 55.2%; in test [3], 49.7%; in test [4], 15.2%; in [5], 9.23% (active); in [6] it was -26% (active). In addition, the growth in [7] was 29%; in test [8], 51.3%; in [9], -30.7% (active).
As for `Cc1cccc2cc(-c3cc(-c4ccccc4)nc(=O)[nH]3)c(Cl)nc12`, the growth in test [1] is 76.7%; in [2], 84.4%; in [3], 99.8%; in test [4], 87.7%; in test [5] it was 29.3%; in test [6], 63.4%. Further, the growth in [7] was 102%; in test [8] it was 73.5%.
For the molecule `CC(=O)Nc1ccc(-n2cnc3cc(-c4ccc(O)cc4)ccc32)cc1C`, the growth in [1] was 32.6%; in test [2] it was 50.7%; in test [3] it was -13.2% (active); in test [4], 44.2%; in test [5], 50.9%; in [6], 70%. The growth was 60.7% in [7] and 22.1% in test [8].
Consider `CO[C@@H]1CSSC1Cn1nc(-c2ccc(Oc3ccccc3)cc2)c2c(N)ncnc21` (some centres undefined), for which the growth in test [1] is 7.37% (active); in [2], 35.5%; in test [3], -72.1% (active); in test [4], 29.1%; in [5] it was 16.5%; in test [6] it was 9.66% (active). Besides, the growth is 47.5% in [7] and 38% in test [8].
Take `Cc1ccc(/C=C/C(=O)c2ccc(NC(=O)CSc3nnc(-c4c[nH]c5ccccc45)n3-c3ccccc3)cc2)cc1`: the growth in [1] is 54.2%; in test [2], 95.7%; in test [3] it was 72.8%; in test [4] it was 90.1%; in test [5] it was 8.55% (active); in test [6], -40.2% (active). Further, the growth in [7] is 83.8%; in [8], 78.7%.
On to `O=C(N/C(=C1/OCCN1Cc1ccccc1)[P+](c1ccccc1)(c1ccccc1)c1ccccc1)c1ccccc1`, for which the growth was 11.2% in test [1]; -16.4% (active) in test [2]; 18.5% in test [3]; 12.5% in test [4]; 1.56% (active) in test [5]; 2.1% (active) in test [6]. Also, the growth in [7] was -10.8% (active); in test [8], -1.17% (active).
With `CC(=O)Nc1ccc(-c2cn(-c3cccc(C(=O)Nc4ccc(F)c(C(F)(F)F)c4)c3)nn2)cn1`, the growth in test [1] is 88.2%; in test [2] it was 103%; in [3], 59.7%; in [4], -8.11% (active); in test [5], 4.2% (active); in test [6], 14.7%. In addition, the results for the growth in test [7] and in test [8] were 62% and 28.4%, respectively.
Regarding `C/C(=C\CC/C=C(\C)CC/C=C(\C)CC[C@@H](O)C(C)(C)O)CC/C=C(\C)CC[C@@H](O)C(C)(C)O`, the growth was 6.38% (active) in [1]; 8.56% (active) in test [2]; 39.5% in test [3]; 43% in test [4]; 13.8% in test [5]; 10% in test [6]. The growth in [7] was 31.7%; in test [8] it was 25.5%; in [9], 0.844% (active).
Turning to `CC1(C)CC[C@]23CC[C@]4(C)[C@H](CC[C@@H]5[C@@]6(C)CC[C@H](N)C(C)(C)[C@@H]6CC[C@]54C)[C@H]2[C@H]1OC3=O`, the growth was -78.2% (active) in [1]; -97.7% (active) in test [2]; -96.2% (active) in [3]; -73.7% (active) in test [4]; -80.1% (active) in [5]; -98.9% (active) in [6]. Moreover, the growth in [7] is -92.2% (active); in test [8], -86.6% (active); in test [9], -95.6% (active).
Turning to `O=c1oc2ccc(-c3ccc(F)cc3F)cc2c(=O)n1-c1ccc(F)cc1`, the growth in [1] was -20.5% (active); in test [2] it was -25.8% (active); in [3], 0.996% (active); in [4] it was 10.2%; in test [5], -4.67% (active); in [6], 8.96% (active). Besides, the growth in test [7] was 7.52% (active); in test [8] it was -0.662% (active); in test [9] it was -29.8% (active).

The values are drawn from PubChem BioAssay (NCI).
